DT40 TDP1 no CPT: qHTS for Inhibitors of human tyrosyl-DNA phosphodiesterase 1 (TDP1): qHTS in cells in absence of CPT; DT40 Tdp1-/- hTDP1 cells, no CPT, ATP luminescence, 48 h; Potency, µM (series often up to 46.2 µM), for the others: top-dose activity change, negative = growth inhibition, usual class: inhibitors; 420,000 tested, 15% active; note: potency is the fitted concentration of half-maximal effect; nearly all actives have a fitted effect of over 55% in size
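No-CPT arm: Tdp1-/-;hTDP1 DT40 cells (400/well) plus compounds, incubated ≥48 hr at 37 °C. Readout CellTiter-Glo luminescence.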
IL1B secr inh: qHTS for Inhibitors of Inflammasome Signaling: IL-1-beta AlphaLISA Primary Screen. THP-1 LPS/ATP IL-1B secretion, AlphaLISA, 16 h; stronger effect = lower value. activity change, % at 57.5 µM. 360,000 tested, 4.7% active; in the data active = activity change below about -50%; inconclusive = mostly about -30% to -49%
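Secreted IL-1B measured by AlphaLISA bead assay after 16 h compound exposure of THP-1 cells; compounds (final up to 57.5 uM) added 1 h before LPS (250 ng/mL) and ATP (1.25 mM) stimulation; lower signal means less secretion.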
DT40 TDP1 CPT: qHTS for Inhibitors of human tyrosyl-DNA phosphodiesterase 1 (TDP1): qHTS in cells in presence of CPT | chicken DT40 Tdp1-/-;hTDP1 cells + 20 nM CPT, ATP luminescence, 48 h | Potency, µM (titrated, usually from 46.2 µM), without a hit: top-dose activity change, negative = growth inhibition, usual class: inhibitors | 420,000 tested, 12% active; note: potency is the fitted concentration of half-maximal effect; nearly all actives have a fitted effect of over 55% in size
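Cell growth measured by CellTiter-Glo luminescence after a minimum 48 h, 37 C compound exposure with 20 nM CPT in Tdp1-knockout DT40 cells stably expressing hTDP1, seeded 400/well; qHTS titration format.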
RORg inh: qHTS for inhibitors of ROR gamma transcriptional activity. Nuclear receptor ROR-gamma (Mus musculus), P51450. Drosophila S2 Gal4-RORgamma UAS-luciferase reporter, 20 h. 310,000 tested, 5.4% active. Potency, µM (series often up to 53.6 µM), inactives show top-dose activity change, negative = inhibition, actives largely listed as inhibitors; note: potency is the fitted concentration of half-maximal effect; nearly all actives have a fitted effect of over 60% in size
Target sequence (P51450 whole entry, looked up, the tested form may be a part): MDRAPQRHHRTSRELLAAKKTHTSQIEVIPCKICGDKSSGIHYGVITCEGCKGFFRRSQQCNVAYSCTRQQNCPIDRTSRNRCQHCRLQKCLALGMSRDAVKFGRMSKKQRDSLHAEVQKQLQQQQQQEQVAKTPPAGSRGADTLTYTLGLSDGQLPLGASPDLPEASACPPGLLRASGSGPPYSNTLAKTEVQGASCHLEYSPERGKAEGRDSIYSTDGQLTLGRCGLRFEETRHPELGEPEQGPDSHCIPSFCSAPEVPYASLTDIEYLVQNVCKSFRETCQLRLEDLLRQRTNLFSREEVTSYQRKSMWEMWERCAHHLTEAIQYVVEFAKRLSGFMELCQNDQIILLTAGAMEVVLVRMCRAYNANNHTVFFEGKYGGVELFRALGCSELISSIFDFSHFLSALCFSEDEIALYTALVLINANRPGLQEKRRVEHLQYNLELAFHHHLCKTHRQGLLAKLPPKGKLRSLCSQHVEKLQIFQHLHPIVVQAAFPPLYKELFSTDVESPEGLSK
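Read-out: Photinus luciferase luminescence; inhibitors lower reporter signal. Insect Schneider cells with Gal4-ROR gamma fusion under metallothionein promoter, UAS reporter; 700 uM final copper sulfate induction, 20 hr, ambient temperature.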
ELG1 repair inh: qHTS screen for small molecules that inhibit ELG1-dependent DNA repair in human embryonic kidney (HEK293T) cells expressing luciferase-tagged ELG1 | Potency, µM (highest dose often 46.1 µM), inactives show at the highest dose activity change, negative = inhibition, actives largely listed as inhibitors | HEK293T ELG1-luciferase reporter, luminescence, 16 h; DNA damage induced by 5-fluorouridine | 330,000 tested, 2.3% active; note: potency is the fitted concentration of half-maximal effect; nearly all actives have a fitted effect of over 55% in size
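In this reporter screen, reduction of luminescence relative to DMSO vehicle indicated activity. Compounds and 5-fluorouridine were added together to 2,000 cells per well, incubated for 16 hr at 37 °C, then developed with ONE-Glo.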
Gal4-VP16 FLuc: VP16 counterscreen qHTS for inhibitors of ROR gamma transcriptional activity | Potency, µM (top dose mostly 53.6 µM), without a hit: at the highest dose activity, negative = inhibition, actives largely listed as inhibitors | Drosophila S2 Gal4-VP16 UAS-luciferase, luminescence, 20 h | AID 2546, 2010 | 310,000 tested, 3.5% active;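 note: Gal4-VP16 expression switched on by copper sulfate through the metallothionein promoter; potency is the fitted concentration of half-maximal effect; nearly all actives have a fitted effect of over 50% in size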
Active calls of the source: *; ? = inconclusive; . = no result shown; [ ] = remark or other dose. Only some compounds are listed: those with a hit (about 21% of all), similar ones and a draw of the others. Unless noted, calls come from the whole dose curve; as a rule, active = well fitted curve in the direction sought with a large enough effect; inconclusive = small, poorly fitted or top-dose-only effect, or another doubt; inactive = no such curve, though single readings can be large; an effect the other way counts as inactive or inconclusive. % is set by controls: 0 for no effect and ±100 for the full control effect.

SMILES	DT40 TDP1 no CPT	IL1B secr inh	DT40 TDP1 CPT	RORg inh	ELG1 repair inh	Gal4-VP16 FLuc
O=C(c1cc(=O)[nH]c2ccccc12)N(Cc1nnc(-c2ccccc2Cl)o1)C1CC1	?	-8.3	13µM*	.	?	.
CCC1(c2ccccc2)C(=O)N(C(=O)OC(C)(C)C)N1C(=O)OC(C)(C)C (stereo not given)	3.9%	?	4.2%	.	12.1%	.
Cc1ccc(O)c(C2=NNC(c3ccc(Cl)cc3)C2)c1 (stereo not given)	?	1.8	?	7.94µM*	18.1%	12.6µM*
Cc1cccc2c(C(=O)O)c3cccc(C)c3nc12	2.0%	11.1	19.1%	.	.	.
NC(=O)Cn1cnc2c(nnn2-c2ccc(F)cc2)c1=O	-6.8%	-12.8	-6.5%	15.7%	-1.5%	-7.3%
COc1ccc2cc1Oc1ccc(cc1)CC1c3c(cc(OC)c4c3Oc3cc5c(cc3O4)CCNC5C2)CCN1C (stereo not given)	1.64µM*	-11.5	2.91µM*	4.47µM*	?	7.08µM*
COc1ccccc1-c1nc(-c2cccc(C)c2)no1	?	0.0	-9.6%	?	?	22.4µM*
COC(=O)c1ccc(CN(c2ccc(C)cc2)S(=O)(=O)c2ccc3c(c2)OCCO3)o1	16.4µM*	37.8	11.6µM*	-3.0%	20.6µM*	-3.7%
CC(SCc1ccc(C(=O)O)o1)c1ccc(C(=O)O)o1 (stereo not given)	6.9%	-7.5	-1.2%	-18.0%	10.1%	0.8%
COc1ccc(C2=NN(C(=O)COC(=O)c3ccc(NC(=O)CC#N)cc3)C(c3ccco3)C2)cc1 (stereo not given)	?	-2.9	?	.	?	.
COc1ccc(/C=C/c2n[nH]c(=O)c(C#N)c2C)cc1	?	-96.9*	3.7%	-18.4%	-7.9%	-13.8%
S=C(NCc1ccco1)N1CCN(c2ccc(Cl)cc2)CC1	23.1µM*	-7.4	-3.6%	?	?	9.6%[10 µM]
COc1ccc(NC(=O)c2cccc(OS(=O)(=O)N(C)C)c2)cc1	5.17µM*	-12.0	18.4µM*	-4.1%	?	-12.3%
O=C(OCCN=C1NS(=O)(=O)c2ccccc21)c1ccccc1F	-28.2%	20.4	-25.3%	17.6%	-6.4%	-6.5%
CC(C)(C)C(=O)NC1(C(F)(F)F)NC(=O)N(Cc2ccccc2)C1=O (stereo not given)	2.0%	51.5	18.3%	13.4%	?	?
CCNC(=O)C1CCCN(C(=O)c2ccc(N(C)C)cc2)CC1 (stereo not given)	11.7%	21.5	-13.1%	.	.	.
CCOC(=O)C1=C(CSc2nc3ccccc3s2)NC(=O)NC1c1cccc([N+](=O)[O-])c1 (stereo not given)	?	-17.3	18.4µM*	-4.8%	-0.6%	-7.8%
CCC(=O)c1ccc(OCC(=O)Nc2ccccc2C(=O)N2CCCCC2)cc1	16.4µM*	-62.0*	?	.	?	.
Cc1nn(C)c(C(=O)NC(=S)Nc2ccc([N+](=O)[O-])cc2)c1Cl	?	52.5	?	.	-22.7%	.
O=C(CSC1=Nc2ccccc2N=C(c2ccc(F)cc2)C1)NCc1ccc(Cl)cc1	?	.	20.6µM*	.	.	.
CC(=O)c1cc(-c2ccccc2)n(CC(=O)NC(C)(C)C)c1C	-4.3%	-3.9	-2.4%	-0.2%	-5.4%	1.8%
